In PubChem BioAssay (Tox21):
“And” between values parts separate entries of the source, which are not always exact repeats. Equal values may be shown once. Results filed as inconclusive are left out. Entries that show only a call come without a potency. More than one record can exist for a structure, and the calls need not agree. The source made the active and inactive calls. Calls come from the whole dose curve. Peptide text beside a SMILES is read from it.

Target: Muscarinic acetylcholine receptor M1 (Homo sapiens) (UniProt P11229)
Assay: Cholinergic receptor muscarinic 1 (CHRM1) small molecule antagonists, cell-based qHTS assay (AID 1963588); note: nearly all actives have a fitted effect of over 40% in size
Outline: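 Compounds were tested at 15 concentrations in three independent runs. Dye-loaded CHRM1-CHO cells were exposed 5 min at room temperature before stimulation by acetylcholine added at 50nM. Intracellular calcium was read kinetically on FDSS for 3 min.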
Potency is the fitted concentration of half-maximal effect.

Muscarinic acetylcholine receptor M1 (Homo sapiens), sequence (P11229 whole entry, looked up): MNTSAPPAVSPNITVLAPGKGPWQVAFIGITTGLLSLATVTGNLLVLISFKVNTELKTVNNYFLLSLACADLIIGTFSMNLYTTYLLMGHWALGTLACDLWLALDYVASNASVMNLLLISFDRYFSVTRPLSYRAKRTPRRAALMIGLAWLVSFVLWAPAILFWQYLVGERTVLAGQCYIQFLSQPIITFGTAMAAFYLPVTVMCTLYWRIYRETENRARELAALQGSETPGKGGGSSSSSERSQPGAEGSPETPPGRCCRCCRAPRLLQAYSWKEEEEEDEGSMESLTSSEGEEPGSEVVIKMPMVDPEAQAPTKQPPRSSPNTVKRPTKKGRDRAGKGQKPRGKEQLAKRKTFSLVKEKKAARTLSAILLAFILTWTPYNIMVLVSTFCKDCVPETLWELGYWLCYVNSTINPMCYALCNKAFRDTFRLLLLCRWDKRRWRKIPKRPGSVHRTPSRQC

| SMILES | Potency |
| --- | --- |
| Cc1ccc(O)c(-n2nc3ccccc3n2)c1 | inactive |
| C=C(C)CNCC | inactive |
| CCCCCCCCC(=O)O | inactive |
| CC(CCC(=O)O)(c1ccc(O)cc1)c1ccc(O)cc1 | inactive |
| CCCCCCCCCCO | inactive |
| COc1ccc(CCC(C)=O)cc1 | inactive |
| CCNc1ccccc1 | inactive |
| CCOC(=O)C(C#N)=C(c1ccccc1)c1ccccc1 | inactive |
| C=Cc1cccc(C)c1 | inactive |
| O=C=Nc1ccc(Cc2ccc(N=C=O)cc2)cc1 | inactive |
| c1ccc2[nH]cnc2c1 | inactive |
| COc1ccc(OC)cc1 | inactive |
| CCCCOC(=O)CCCCCCCCC(=O)OCCCC | inactive |
| Cc1ccc(C(C)C)cc1 | inactive |
| Nc1nc2ccccc2[nH]1 | inactive |
| Cc1cccc(C(=O)O)c1 | inactive |
| COCC(=O)O | 8.63 µM (active) and inactive |
| Cc1cc(CC(=O)O)n(C)c1C(=O)c1ccc(Cl)cc1 | inactive |
| CCCCC(CC)COC(=O)C(C#N)=C(c1ccccc1)c1ccccc1 (stereo unspecified) | inactive |
| CCCCCCCC(=O)O | inactive |
| C=CCCCCCCCCCC | inactive |
| c1ccc2cc3c(ccc4ccccc43)cc2c1 | inactive |
| CCCCCCCCCCC(CO)CCCCCCCC (stereo unspecified) | inactive |
| OCC(O)CS (stereo unspecified) | inactive |

| SMILES | Potency |
| --- | --- |
| O=c1n(CC2CO2)c(=O)n(CC2CO2)c(=O)n1CC1CO1 (stereo unspecified) | inactive |
| CCCCNC(=O)NS(=O)(=O)c1ccc(N)cc1 | inactive |
| CCC(=O)/C=C/C1C(C)=CCCC1(C)C (stereo unspecified) | inactive |
| NS(=O)(=O)O | inactive |
| CCCOC(=O)c1ccccc1 | inactive |
| C=CCCCCCCCCC(=O)O | inactive |
| CC(C)c1ccc(C(C)C)cc1 | inactive |
| c1ccc(Nc2ccccc2)cc1 | inactive |
| CCOC(=O)C1OC1c1ccccc1 (stereo unspecified) | inactive |
| COc1ccc(C(=O)c2ccccc2)c(O)c1 | inactive |
| NCCNc1cccc2ccccc12 | inactive |
| C=CN1CCCC1=O | inactive |
| CCCCCC/C=C/CCCCCCCC(=O)O | inactive |
| CC(CCl)OP(=O)(OC(C)CCl)OC(C)CCl (stereo unspecified) | inactive |
| CCCCCCCCCC(=O)O | inactive |
| NCCCCCCN | inactive and 16.8 µM (active) |
| O=C(O)CCCCC(=O)O | inactive |
| OCc1ccc(Cl)cc1Cl | inactive |
| CCCOC(=O)NCCCN(C)C | inactive |
| CC/C=C(\C(=O)N[C@@H]1C(=O)N2C(C(=O)OCOC(=O)C(C)(C)C)=C(COC(N)=O)CS[C@H]12)c1csc(N)n1 | inactive |
| CN(C)CCOC(=O)COc1ccc(Cl)cc1 | inactive |
| CC(C)(CO)COC(=O)C(C)(C)CO | inactive |
| CC(C)(CO)CO | inactive |
| CC(=O)Nc1ccc2c(c1)Cc1cc(NC(C)=O)ccc1-2 | inactive |

| SMILES | Potency |
| --- | --- |
| COC(=O)CCCC(=O)OC | inactive |
| C/C=C/c1ccc(OCC)c(O)c1 | inactive |
| COC(=O)[C@H](Cc1ccccc1)NC(=O)[C@@H](N)CC(=O)O (H-Asp-Phe-OMe) | inactive |
| CC(C)=CCCC(C)CCO (stereo unspecified) | inactive |
| CN(C)C | inactive |
| Cc1ccc(C)c(C)c1 | inactive |
| c1ccc(OCCOc2ccccc2)cc1 | inactive |
| CC(C)[N+](C)(CCOC(=O)C1c2ccccc2Oc2ccccc21)C(C)C | inactive |
| O=C(O)c1[nH]n(-c2ccc(S(=O)(=O)O)cc2)c(=O)c1N=Nc1ccc(S(=O)(=O)O)cc1 | inactive |
| CC(=O)OC(C)(C)C1CC=C(C)CC1 (stereo unspecified) | inactive |
| C=C(C)C(=O)O[C@H]1C[C@@H]2CC[C@@]1(C)C2(C)C | inactive |
| C=C(C)C1CC=C(C)C(OC(C)=O)C1 (stereo unspecified) | inactive |
| Cc1cc(=O)[nH]c(=S)[nH]1 | inactive |
| CCCCOCCOCCOC(C)=O | inactive |
| NNc1ccc(C(=O)O)cc1 | inactive |
| C=CCNCC=C | inactive |
| O=c1cc[nH]c(=O)[nH]1 | inactive |
| O=c1c(O)c(-c2ccc(O)cc2)oc2cc(O)cc(O)c12 | inactive |
| N[C@@H](Cc1cc(I)c(Oc2cc(I)c(O)c(I)c2)c(I)c1)C(=O)O | inactive |
| Cc1ccc2c(n1)Oc1ccc(C(C)C(=O)OCC(=O)N(C)C)cc1C2 (stereo unspecified) | inactive |
| Cn1c([N+](=O)[O-])cnc1COC(N)=O | inactive |
| CCCC(C)=O | inactive |
| O=C(/C=C/C=C/c1ccc2c(c1)OCO2)N1CCCCC1 | inactive |
